In PubChem BioAssay (Tox21):
Activity calls are given as the source filed them. Unless noted, calls come from the whole dose curve; as a rule, active = well fitted curve in the direction sought with a large enough effect in the repeat runs; inconclusive = weak or mixed curves; inactive = no such curve, though single readings can be large; an effect the other way counts as inactive or inconclusive.

Experiments:
[1] = qHTS assay for small molecules that induce genotoxicity in human embryonic kidney cells expressing luciferase-tagged ATAD5 (AID 651632); note: nearly all actives have a fitted effect of over 15% in size
Outline: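 Reporter cells (HEK293T) express luciferase-tagged ATAD5, a protein that accumulates after DNA damage. Treat 16 hr at 37C/5% CO2, add Amplite, wait 30 min at RT, and read luminescence.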

[2] = qHTS assay for small molecule agonists of the p53 signaling pathway - cell viability (AID 651633; calls by dose curve; note: nearly all actives have a fitted effect of over 30% in size; note: potency is the fitted concentration of half-maximal effect)
Outline: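 p53RE-bla cells, seeded at 4,000 per well and rested 5 h at 37 C/5% CO2, received compounds in DMSO for 16 h at 37 C. CellTiter-Glo was then added, and luminescence was read after 30 min at room temperature to gauge cytotoxicity.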

[3] = qHTS assay for small molecules that induce genotoxicity in human embryonic kidney cells expressing luciferase-tagged ATAD5 - cell viability (AID 651634; calls by dose curve; note: nearly all actives have a fitted effect of over 25% in size; note: potency is the fitted concentration of half-maximal effect)
Outline: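 Seeding of 2,000 HEK293T ATAD5-luciferase cells per well preceded pin-tool compound transfer. Plates sat 15.5 hr at 37C under 5% CO2, then fluorescence was read after 30 min with CellTiter-Fluor.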

[4] = qHTS assay for small molecule disruptors of the mitochondrial membrane potential - cell viability (AID 720634; calls by dose curve; note: nearly all actives have a fitted effect of over 20% in size; note: potency is the fitted concentration of half-maximal effect)
Outline: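 Measuring cytotoxicity alongside mitochondrial potential, the screen quantified ATP by luminescence in HepG2 cells after 1 hr compound incubation and a 30 min room-temperature CellTiter-Glo step.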

[5] = qHTS assay to test for compound auto fluorescence at 590 nm (red) in HepG2 cells (AID 720674)
Outline: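 Rose Bengal sodium served as the red fluorophore standard. HepG2 monolayers (overnight attachment, MEM with 10% FBS) were exposed to test compounds for 1 hr at 37 C and read at Ex 540/Em 590 nm.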

[6] = qHTS assay to test for compound auto fluorescence at 535 nm (green) in HepG2 cells (AID 720675)
[7] = qHTS assay to test for compound auto fluorescence at 460 nm (blue) in HEK293 cells (AID 720678)
Outline: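 After cell attachment (4-5 hr, 37C), compounds were pinned onto HEK293 monolayers in 10% dialyzed FBS medium. The blue channel (405/460 nm) was read following overnight culture. Equivalency was calculated against triamterene.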

[8] = qHTS assay to test for compound auto fluorescence at 460 nm (blue) in HEK293 cell free culture (AID 720681)
Outline: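 Test compounds were pinned into cell-free culture medium (DMEM with 10% FBS) and fluorescence was read directly at Ex/Em 405/460 nm. Signals were expressed as fluorescence equivalents of triamterene, with DMSO vehicle as control.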

[9] = qHTS assay to test for compound auto fluorescence at 535 nm (green) in HEK293 cell free culture (AID 720682)
Outline: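 Green-channel intensity (Ex/Em 485/535 nm) was recorded from compound-treated wells containing only DMEM with 10% FBS. Fluorescein provided the equivalency standard.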

[10] = qHTS assay to test for compound auto fluorescence at 590 nm (red) in HEK293 cell free culture (AID 720683)
Outline: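 Tox21 10K library compounds were pinned into cell-free DMEM with 10% FBS and fluorescence was read at excitation 540 nm. Activity is expressed as Rose Bengal sodium equivalency.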

[11] = qHTS assay to test for compound auto fluorescence at 590 nm (red) in HepG2 cell free culture (AID 720684)
Outline: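 Measured in medium alone (MEM containing 10% FBS) following pintool addition of compound; emission at 590 nm with 540 nm excitation, referenced to Rose Bengal sodium.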

[12] = qHTS assay to test for compound auto fluorescence at 460 nm (blue) in HepG2 cell free culture (AID 720685)
Outline: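 Compound (23 nL) or DMSO pinned into cell-free MEM with 10% FBS; blue fluorescence read at 405/460 nm excitation/emission, expressed as auto-fluorescence equivalency to triamterene.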

[13] = qHTS assay to test for compound auto fluorescence at 535 nm (green) in HepG2 cell free culture (AID 720686)
[14] = qHTS assay to test for compound auto fluorescence at 460 nm (blue) in HepG2 cells (AID 720687)
Outline: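 Cells (2,000/well in MEM with 10% FBS) attached overnight at 37 C, then were exposed to compound or DMSO for 1 hr at 37 C, 5% CO2. Fluorescence read at Ex/Em 405/460 nm, expressed as triamterene-equivalent signal.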

[15] = biological target: Glucocorticoid receptor (Homo sapiens) (UniProt P04150); experiment: qHTS assay to identify small molecule agonists of the glucocorticoid receptor (GR) signaling pathway (AID 720691; active = well fitted activation curve with a large enough effect in the signal ratio in the repeat runs, not every such curve was filed as active; inconclusive = weak or mixed curves, or effect the other way; inactive = no such curve, though single readings can be large or run the other way; the % refers to the signal ratio; note: potency is the fitted concentration of half-maximal effect); conditions: GR-bla HeLa, beta-lactamase reporter ratio, 18 h; activation: at 62.4 µM (top of the series)
Outline: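 Reporter read-out: fluorescence intensity following 2 h room-temperature LiveBLAzer B/G FRET substrate loading. Prior step: GR-bla HeLa cells held 4 h, then treated 18 h at 37 C.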

[16] = qHTS assay for small molecule disruptors of the mitochondrial membrane potential (AID 720635); note: potency is the fitted concentration of half-maximal effect
Outline: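 HepG2 cells (2,000/well) attached overnight at 37C, then took compound for 1 hr at 37C, 5% CO2. Mito-MPS dye was added for 30 min; fluorescence was read at 490/535 nm (monomers) and 540/590 nm (aggregates).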

[17] = qHTS assay to test for compound auto fluorescence at 535 nm (green) in HEK293 cells (AID 720680)
[18] = qHTS assay to test for compound auto fluorescence at 590 nm (red) in HEK293 cells (AID 720679)
Outline: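 Plates of HEK293 cells (10% dialyzed FBS) are treated with 23 nL compound or DMSO vehicle after a 4-5 hr attachment period, incubated overnight at 37C, and read for red fluorescence at 540/590nm.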

[19] = biological target: Glucocorticoid receptor (Homo sapiens) (UniProt P04150); experiment: qHTS assay to identify small molecule antagonists of the glucocorticoid receptor (GR) signaling pathway (AID 720692; active = well fitted inhibition curve with a large enough effect in the signal ratio in the repeat runs, not every such curve was filed as active; inconclusive = weak or mixed curves, or effect the other way; inactive = no such curve, though single readings can be large or run the other way; the % refers to the signal ratio; note: potency is the fitted concentration of half-maximal effect)
Outline: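 Dexamethasone (5 nM final) stimulated a stably integrated GRE-beta-lactamase reporter in HeLa cells during 18 h co-incubation with compounds; signal was quantified as fluorescence intensity of B/G FRET substrate after 2 h.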
% is set by controls: 0 for no effect and ±100 for the full control effect.

Sequence of Glucocorticoid receptor (Homo sapiens) (P04150 whole entry, looked up): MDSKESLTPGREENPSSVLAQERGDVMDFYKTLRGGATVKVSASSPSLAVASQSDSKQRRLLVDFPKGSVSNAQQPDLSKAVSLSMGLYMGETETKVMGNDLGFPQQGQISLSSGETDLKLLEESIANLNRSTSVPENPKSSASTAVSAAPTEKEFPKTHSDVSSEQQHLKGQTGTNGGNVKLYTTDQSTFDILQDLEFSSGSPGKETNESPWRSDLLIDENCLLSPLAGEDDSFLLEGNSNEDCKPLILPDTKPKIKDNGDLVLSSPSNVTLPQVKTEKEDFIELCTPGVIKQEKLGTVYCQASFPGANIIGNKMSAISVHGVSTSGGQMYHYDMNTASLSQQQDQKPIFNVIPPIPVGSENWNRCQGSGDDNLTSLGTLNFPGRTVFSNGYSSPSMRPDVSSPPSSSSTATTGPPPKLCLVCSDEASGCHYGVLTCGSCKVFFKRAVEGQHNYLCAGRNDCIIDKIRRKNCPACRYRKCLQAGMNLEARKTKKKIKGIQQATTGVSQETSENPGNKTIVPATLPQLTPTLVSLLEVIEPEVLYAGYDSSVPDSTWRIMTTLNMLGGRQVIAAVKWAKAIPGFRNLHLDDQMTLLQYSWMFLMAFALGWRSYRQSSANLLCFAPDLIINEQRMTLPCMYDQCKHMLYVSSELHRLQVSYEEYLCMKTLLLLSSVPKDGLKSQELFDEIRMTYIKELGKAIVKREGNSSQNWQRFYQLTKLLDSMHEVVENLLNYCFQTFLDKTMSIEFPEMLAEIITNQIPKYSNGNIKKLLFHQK

CCCCCCC[N+](CC)(CC)CCCCc1ccc(Cl)cc1
inactive: Potency [1] | Potency [2] | Potency [3] | Potency [4] | fluorescence, relative to Rose Bengal [5] -0.305% [at 18.6 µM] | fluorescence, % of fluorescein control [6] -0.0059% [at 18.6 µM] | fluorescence, % of triamterene [7] 0.0756% [at 18.6 µM] | fluorescence, % of fluorescent control [8] -0.0966% [at 18.6 µM] | activity change [9] -0.0177% [at 18.6 µM] | fluorescence, % of fluorescent control [10] -0.544% [at 18.6 µM] | fluorescence, % of Rose Bengal [11] -0.101% [at 18.6 µM] | fluorescence, % of fluorescent control [12] -0.0851% [at 18.6 µM] | fluorescence, % of fluorescein control [13] 0.172% [at 18.6 µM] | fluorescence, % of fluorescent control [14] -0.0972% [at 18.6 µM] | Potency [15]

Cc1cc(O)c(C(C)(C)C)cc1Sc1cc(C(C)(C)C)c(O)cc1C
inactive: Potency [1] | Potency [5] | Potency [7] | outcome [17] | Potency [8] | outcome [9] | Potency [10] | Potency [11] | Potency [12] | Potency [13] | Potency [14]
active: Potency [2] 13.7 µM | Potency [3] 54.4 µM | Potency [4] 61 µM | Potency [16] 0.768 µM

Cc1cc(CCN2CCN(c3nsc4ccccc34)CC2)cc2c1NC(=O)CC2(C)C
active: Potency [2] 43.3 µM | Potency [3] 61.1 µM | Potency [4] 54.5 µM
inactive: Potency [1] | Potency [5] | Potency [6] | Potency [7] | Potency [18] | outcome [17] | Potency [8] | outcome [9] | Potency [10] | Potency [11] | Potency [14] | Potency [15]

C[C@]12CCC(=O)C=C1CC[C@@H]1[C@@H]2[C@@H](O)C[C@@]2(C)[C@H]1CC[C@]2(O)C(=O)COC(=O)CCC(=O)O
active: Potency [15] 0.848 µM [inconclusive]
inactive: Potency [1] | Potency [2] | Potency [3] | Potency [4] | Potency [5] | Potency [6] | Potency [7] | Potency [18] | outcome [17] | Potency [8] | outcome [9] | Potency [10] | Potency [11] | Potency [12] | Potency [13] | Potency [14]

CCOC(=O)O[C@H](C)OC(=O)c1ccc2c(c1)cc(C(=O)NC1CCN(C(C)C)CC1)n2Cc1cc(-c2ccc(Cl)s2)on1
inactive: Potency [1] | Potency [5] | Potency [6] | Potency [7] | outcome [17] | Potency [8] | outcome [9] | Potency [10] | Potency [11] | Potency [12] | Potency [13] | Potency [14]
active: Potency [2] 25.5 µM | Potency [3] 57.1 µM | Potency [16] 64.1 µM

CCCCC(CC)COC(=O)c1ccccc1C(=O)O (stereo not given)
active: Potency [19] 39.6 µM
inactive: Potency [1] | Potency [2] | Potency [3] | Potency [4] | Potency [5] | Potency [6] | Potency [7] | Potency [18] | outcome [17] | Potency [8] | outcome [9] | Potency [10] | Potency [11] | Potency [12] | Potency [13] | Potency [14] | Potency [15]

O=C(Oc1cccc2cccnc12)c1ccccc1
inactive: Potency [1] | Potency [2] | Potency [3] | Potency [4] | Potency [5] | Potency [6] | Potency [7] | Potency [18] | outcome [17] | Potency [8] | outcome [9] | Potency [10] | Potency [11] | Potency [12] | Potency [13] | Potency [14] | Potency [19]

CC(C)CCCCCCCCCCCCCCC(=O)O
inactive: Potency [1] | Potency [3] | Potency [5] | Potency [6] | Potency [7] | Potency [18] | outcome [17] | Potency [8] | outcome [9] | Potency [10] | Potency [11] | Potency [12] | Potency [13] | Potency [14] | Potency [15] | Potency [19]
active: Potency [2] 61.1 µM

O=C(Oc1ccccc1)c1ccccc1C(=O)Oc1ccccc1
inactive: Potency [1] | Potency [2] | Potency [3] | Potency [5] | Potency [6] | Potency [7] | Potency [18] | outcome [17] | Potency [8] | outcome [9] | Potency [10] | Potency [11] | Potency [12] | Potency [14] | Potency [15] | Potency [19]

C[C@@H](NCCCc1cccc(C(F)(F)F)c1)c1cccc2ccccc12
active: Potency [2] 18.8 µM | Potency [3] 26.6 µM | Potency [4] 26.6 µM
inactive: Potency [1] | Potency [5] | Potency [7] | Potency [18] | outcome [17] | Potency [8] | outcome [9] | Potency [10] | Potency [11] | Potency [12] | Potency [14]

CC(NN)c1ccccc1 (stereo not given)
inactive: Potency [1] | Potency [2] | Potency [3] | Potency [4] | Potency [16] | Potency [5] | Potency [7] | Potency [18] | outcome [17] | Potency [8] | Potency [10] | Potency [11] | Potency [12] | Potency [13] | Potency [14] | Potency [15] | Potency [19]

CCC1OCC(COc2ccc(Oc3ccccc3)cc2)O1 (stereo not given)
inactive: Potency [1] | Potency [2] | Potency [3] | Potency [4] | Potency [5] | Potency [6] | Potency [7] | Potency [18] | outcome [17] | Potency [8] | outcome [9] | Potency [11] | Potency [12] | Potency [13] | Potency [14] | Potency [15]

CCc1oc2ccccc2c1C(=O)c1cc(Br)c(O)c(Br)c1
active: Potency [2] 26.6 µM | Potency [16] 5.96 µM | Potency [19] 15.1 µM
inactive: Potency [1] | Potency [3] | Potency [5] | Potency [6] | Potency [7] | Potency [18] | outcome [17] | Potency [8] | Potency [10] | Potency [11] | Potency [14] | Potency [15]

CC(C)c1ccc2c(c1)CC[C@H]1[C@](C)(CN)CCC[C@]21C
inactive: Potency [1] | Potency [5] | Potency [7] | Potency [18] | outcome [17] | Potency [8] | outcome [9] | Potency [10] | Potency [11] | Potency [13] | Potency [14]
active: Potency [2] 27.3 µM | Potency [3] 38.6 µM
